Sampled rows, rich in hits. Any-hit rate of the full collection: about 28%.
CYP2C19 activ = activators of human cytochrome P450 2C19; P33261; recombinant CYP2C19, luciferin-H EGE luminescence; active compounds read high; 0 = fully inhibited enzyme, 1 = untreated enzyme; AID 1025; 96,000 tested, under 10 active; activation factor at 5 µM;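 active means activation factor of at least 2 at 5 µM in the primary screen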;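 further: 0 = wells with 2.5 mM tranylcypromine and 1 = vehicle-only wells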
DAT uptake mod = human DAT dopamine uptake with cocaine, either direction; Q01959; LLC-PK1 hDAT cells, [14C]-dopamine uptake with cocaine IC80; actives deviate in either direction; B-score at 10 µM; hit rate 1.3% among 110,000; AID 449768;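 active means Z score or B-score, a plate-position-corrected score, falls beyond the plate's 99.7% confidence bounds, in either direction; inactive means both scores lie inside the 99.7% bounds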;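 further: scored against the spread of the other compound wells on the same plate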
Target sequence (Q01959 whole entry, looked up): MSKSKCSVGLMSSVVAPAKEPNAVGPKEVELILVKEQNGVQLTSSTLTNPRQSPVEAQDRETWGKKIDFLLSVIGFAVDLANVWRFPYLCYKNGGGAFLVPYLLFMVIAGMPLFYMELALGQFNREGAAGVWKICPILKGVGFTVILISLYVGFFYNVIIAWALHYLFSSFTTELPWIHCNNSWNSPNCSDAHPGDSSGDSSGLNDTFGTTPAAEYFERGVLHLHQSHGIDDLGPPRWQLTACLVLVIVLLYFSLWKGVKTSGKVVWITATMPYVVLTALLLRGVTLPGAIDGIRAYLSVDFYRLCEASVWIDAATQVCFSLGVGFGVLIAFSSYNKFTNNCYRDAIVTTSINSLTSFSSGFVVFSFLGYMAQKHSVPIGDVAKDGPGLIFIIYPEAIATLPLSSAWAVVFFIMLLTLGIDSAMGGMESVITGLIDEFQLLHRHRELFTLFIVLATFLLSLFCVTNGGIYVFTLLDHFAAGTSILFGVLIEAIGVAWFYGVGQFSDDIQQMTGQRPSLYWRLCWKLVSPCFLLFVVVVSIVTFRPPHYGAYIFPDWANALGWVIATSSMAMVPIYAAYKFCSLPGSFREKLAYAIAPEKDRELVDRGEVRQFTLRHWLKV
CYP2C19 inh = blocks human cytochrome P450 2C19; P33261; CYP2C19 Supersomes, luciferin-H EGE luminescence, 30 min; inhibition, % at 5 µM; hit rate 21% among 96,000; AID 778;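 active means CYP2C19 inhibition above a set limit at 5 µM in the primary screen, cut at about 50% in these data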;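 further: plate controls were negative control wells for no effect and 2.5 mM tranylcypromine positive control for full effect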
D1 mod = allosterically modulates the human D1 dopamine receptor; P21728; hit rate 5.9% among 58,000; AID 641; B-score at 10 µM; HEK293 D1, CRE-luciferase, dopamine EC30 potentiation; actives deviate in either direction;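 active means luminescence count or its row- and column-corrected plate score outside the 99.7% band of the plate's sample wells, on either side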
CYP2C9 act = CYP2C9 (human) activation; activation factor at 5 µM; hit rate 1.4% among 96,000; recombinant CYP2C9, luciferin-H conversion, luminescence; active compounds read high; factor 1 = untreated enzyme, 0 = blocked; P11712;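 active means activation factor of 2 or more for CYP2C9 at a 5 µM dose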;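 further: 0 = sulfaphenazole-blocked wells and 1 = vehicle-only wells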
CYP2C9 inh = human CYP2C9 inhibition | inhibition, % at 5 µM | hit rate 20% among 96,000 | P11712 | CYP2C9 Supersomes, luciferin-H conversion, luminescence;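 active means blocking of liver enzyme CYP2C9 beyond about 50% at 5 µM, limit read from the data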
* marks the source's active call; other numbers are inactive results; · = no result given.

SMILES	CYP2C19 activ	DAT uptake mod	CYP2C19 inh	D1 mod	CYP2C9 act	CYP2C9 inh
COC(=O)c1cc(Br)c(=O)n(-c2cccc(F)c2)c1	0.5	1.49	52.0*	·	1	-0.4
C=CCOC(=O)C1=C(C)NC(C)=C(C(=O)OCC=C)C1c1ccc(O)cc1	0	1.63	99.5*	-0.68	0	100.4*
COc1ccc(NC(=O)C2CCCO2)cc1 (stereo not given)	·	0.0888	·	·	·	·
CCCCCCC1CC(CSc2ncn[nH]2)OC1=O (stereo not given)	0.1	-0.154	90.9*	0.236	0.3	66.7*
O=c1cc(CO)oc(CN2CCN(c3cccc(C(F)(F)F)c3)CC2)c1O	1.2	-0.0159	-22.3	·	0.9	7.5
COC(=O)c1ccc(CSc2ncn[nH]2)o1	0.8	0.394	23.5	-1.02	1.1	-10.4
O=S(=O)(NCCc1ccccn1)c1cccs1	0.9	-0.0993	8.5	0.287	1.1	-13.7
Cc1c(C(=O)OCC2CCCO2)[nH]c2c1C(=O)CC(c1ccco1)C2 (stereo not given)	0.3	-0.0213	69.4*	-1.05	0.1	92.5*
O=S(=O)(CCc1ccccc1)/N=C/c1cccs1	1.1	-1.32	-9.0	·	1.2	-20.7
CCc1ccccc1NC(=O)c1cc(C2CC2)on1	0.7	0.367	35.0	-0.0297	2.4*	-140.8
CCOC(=O)Cn1c(=O)n(Cc2ccco2)c(=O)c2ccc(C(=O)NC3CCCC3)cc21	0.6	0.829	38.7	·	0.5	48.5
COc1ccc(OC)c(S(=O)(=O)Nc2cccnc2)c1	0.7	-0.524	26.4	·	1	1.1
Cc1ccc(-n2[nH]c(C)c(/C=N/c3ccccn3)c2=O)cc1	1.1	0.26	-7.6	0.19	1	-0.5
Cc1cc(=O)[nH]c(SCCOc2ccc(OC(C)C)cc2)n1	0.3	0.996	66.1*	-1.21	0.3	74.7*
COc1ccc(S(=O)(=O)N(C)CC(=O)Nc2ccccc2SC)cc1	0	-0.263	98.0*	-0.127	1.1	-6.6
CCCC(=O)c1ccc2c(c1)OCCO2	0.8	-1.14	20.1	·	0.8	21.5
CSc1nc(N)nc(SC2C=CCCC2)c1C#N (stereo not given)	0.9	0.271	13.9	·	0.8	20.8
CCCn1c(SCC(=O)Nc2nonc2C)nnc1-c1ccoc1C	0.5	-0.112	53.8*	-0.516	1	-1.4
Cc1cc(C(F)(F)F)n2nc(-c3cnn(C)c3C(F)(F)F)cc2n1	0.6	1.54	35.1	·	1.2	-21.6
NC(=O)CNC1CC(=O)N(CCc2ccccc2)C1=O (stereo not given)	0.9	-0.232	13.5	·	0.9	6.7
Cc1ccc2nc(-c3ccc(NC(=O)Cc4cccs4)cc3)[nH]c2c1	1	0.921	3.4	·	0.6	43.6
Cc1cc(=O)oc2cc(Oc3ncccn3)ccc12	0.8	-0.186	17.2	-0.122	0.9	7.2
CCn1c(SC(C)C(=O)OC)nnc1-c1c[nH]c2ccccc12 (stereo not given)	0.3	0.313	65.5*	1.19	1.1	-7.3
Cc1ccc2nc(-c3ccc(NC(=O)C4CCCO4)cc3)[nH]c2c1 (stereo not given)	0.4	0.335	61.9*	·	0.5	54.0*
CCn1nnnc1SCC(=O)Nc1sc(C)c(C)c1C#N	0.8	-0.204	19.3	·	0.2	79.0*
SMILES	CYP2C19 activ	DAT uptake mod	CYP2C19 inh	D1 mod	CYP2C9 act	CYP2C9 inh
Cc1cc(-c2ccc3c(c2)COc2c4ccccc4nn2-3)on1	·	0.44	·	·	·	·
CCN(CC)CCNc1nc2c(c(=O)[nH]c(=O)n2C)n1CCOc1ccccc1	·	·	·	0.164	·	·
CCN(CC)S(=O)(=O)c1ccc(NC(=O)C(OC)c2ccccc2)cc1 (stereo not given)	0.9	0.308	6.9	-1.34	0.4	55.0*
CC(=O)N1CCc2cc(NC(=O)c3ccc(C)cc3)ccc21	1.1	-0.926	-6.6	-2.59*	1.1	-14.6
Cn1c(SCC(=O)NC(c2ccccc2)c2ccccc2)nnc1-c1cccs1	0.6	2.43	37.4	·	0.5	45.9
O=C(NCc1cccs1)C(Cc1ccccc1)NS(=O)(=O)c1cccs1 (stereo not given)	·	0.00392	·	0.733	·	·
O=C(COC(=O)C1CC1)Nc1ccc(OC(F)F)cc1	0.2	0.882	77.1*	·	0.8	15.5
Cc1ccc(NC(=O)C2(c3ccccc3)CCCC2)nc1	·	-0.508	·	·	·	·
O=C(NCCO)c1cc2ccccc2c(=O)s1	1.1	1.03	-9.7	-0.0364	1.1	-10.5
CCc1ccc(C(=O)N2CCN(c3ccc(F)cc3)CC2)s1	0.1	2.01*	86.8*	-0.74	0.5	48.3
COC(=O)[C@H](CC(C)C)NC(=O)NC1CCCCC1C (stereo not given in full)	0.7	-0.801	25.4	·	0.8	23.2
COc1ccc(C(C)=O)cc1COc1ccc(-n2cnnn2)cc1	0	-0.438	99.1*	·	0.1	93.4*
Cc1ccc(-c2cc3nn(-c4ccccc4)c(N)c3c(=O)o2)cc1	0.9	-0.777	11.9	·	0.8	16.0
COc1ccc(CCNC(=O)C(=O)NCC2CCCO2)cc1 (stereo not given)	·	0.723	·	·	·	·
O=C(CCn1c(=O)oc2ccccc21)N1CCc2ccccc21	1	-0.945	-2.2	0.00593	1	4.0
Cc1nn(-c2ccccc2)c(C)c1C(=O)OCC(=O)Nc1ccc2c(c1)OCO2	0	0.225	95.4*	-0.234	0.1	89.3*
COc1ccccc1N1CCN(S(=O)(=O)/C=C/c2ccccc2)CC1	0	-0.293	99.6*	·	0.3	65.8*
Cc1ccc(S(=O)(=O)Cc2ccc(C(=O)NCCCN3CCCC3=O)o2)cc1	1	0.312	2.5	-3.33*	0.8	23.3
Cn1c(OCc2ccc3c(c2)OCO3)nc2c1c(=O)n(Cc1cccc(Cl)c1)c(=O)n2C	·	0.379	·	·	·	·
CCC(c1nnnn1Cc1ccco1)N1CCN(c2cc(Cl)ccc2C)CC1 (stereo not given)	0.8	0.748	19.4	-1.17	0.4	58.9*
Cc1nn(CC(=O)Nc2ccc3c(c2)oc2ccccc23)c(=O)c2ccccc12	0.6	·	39.7	-0.439	1	1.1
N#C/C(=C\c1cc(Cl)ccc1O)C(=O)NC1CCCCC1	0.8	0.64	18.5	·	0.4	61.2*
Cc1cccc(-n2ncc3c(NCCc4ccc(S(N)(=O)=O)cc4)ncnc32)c1	0.1	0.646	92.5*	-6.95*	0	96.1*
COc1ccc(-n2c(Cc3cccn3C)nnc2SCC(=O)Nc2ccc(C)cc2)cc1	0.9	2.35*	13.6	0.0928	0.5	52.6*
N#CC1=C2SCN(Cc3ccccc3)CN2C(=O)CC1c1cccs1 (stereo not given)	0.5	-1.35	51.1*	0.604	0.4	60.2*

High-throughput results (PubChem)
